From PubChem BioAssay (NCATS)
Records with an inconclusive call do not appear. Activity calls are given as the source filed them. Calls follow the shape of the dose curve; as a rule, active = well fitted curve in the direction sought with a large enough effect; inconclusive = small, poorly fitted or top-dose-only effect, or another doubt; inactive = no such curve, though single readings can be large; an effect the other way counts as inactive or inconclusive.

Legend:
[1] = molecular target: Glutathione peroxidase 1 (Homo sapiens) (UniProt P07203); experiment: Primary qHTS Assay for Inhibitors of Recombinant Selenoprotein Glutathione Peroxidase 1 (GPX1) (AID 1845191); also: nearly all actives have a fitted effect of over 65% in size; as to activity, negative = inhibition: % is scaled to controls: 0 for no effect and ±100 for the full control effect
Chain of Glutathione peroxidase 1 (Homo sapiens) (P07203 whole entry, looked up): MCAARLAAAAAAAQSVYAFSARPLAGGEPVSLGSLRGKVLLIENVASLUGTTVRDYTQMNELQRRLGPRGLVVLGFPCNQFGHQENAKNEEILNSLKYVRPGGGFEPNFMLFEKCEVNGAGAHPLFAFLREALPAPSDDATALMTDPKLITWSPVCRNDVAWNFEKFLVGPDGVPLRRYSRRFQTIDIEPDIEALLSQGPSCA
How it was run: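 GR-coupled readout: NADPH consumption tracked by fluorescence, ex 340/em 450 nm, at t=0 and after 15 min at RT. Final mix 10 nM GPX1, 1 mM GSH, 0.5 mM CHP, 0.5 mM NADPH, 100 nM GR, 0.01% BSA, following 30 min enzyme–compound preincubation.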

[2] = molecular target: Phospholipid hydroperoxide glutathione peroxidase GPX4 (Homo sapiens) (UniProt P36969); experiment: Primary qHTS Assay for Inhibitors of Recombinant Selenoprotein Glutathione Peroxidase 4 (GPX4) (AID 1845192); also: nearly all actives have a fitted effect of over 65% in size; as to activity change, negative = inhibition: series mostly up to about 50 µM; % is scaled to controls: 0 for no effect and ±100 for the full control effect
Chain of Phospholipid hydroperoxide glutathione peroxidase GPX4 (Homo sapiens) (P36969 whole entry, looked up): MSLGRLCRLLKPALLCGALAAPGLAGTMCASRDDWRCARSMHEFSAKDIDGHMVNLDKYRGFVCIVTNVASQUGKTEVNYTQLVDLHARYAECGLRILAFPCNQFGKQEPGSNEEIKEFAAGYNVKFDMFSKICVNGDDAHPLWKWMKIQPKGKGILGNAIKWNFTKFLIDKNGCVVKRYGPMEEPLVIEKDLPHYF
How it was run: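 Steps: GPX4 plus compound, 30 min RT; add GR/GSH/NADPH master mix; start with cumene hydroperoxide; read 340/450 nm fluorescence at 0 and 15 min. Finals were 200 nM GPX4, 1 mM GSH, 0.5 mM CHP, 0.5 mM NADPH, 100 nM GR.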

[3] = molecular target: Luciferin 4-monooxygenase (Photinus pyralis) (UniProt P08659); experiment: Primary firefly luciferase (FLuc) qHTS assay for identification of artifact compounds. (AID 1845220); also: nearly all actives have a fitted effect of over 60% in size;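 as to activity change, negative = inhibition: series mostly up to about 54 µM; plate controls were DMSO vehicle for no effect and no enzyme for full effect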
How it was run: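 D-luciferin and ATP (10 uM each, final) in Tris acetate buffer pH 7.6 were incubated with compounds for 15 min at room temperature. The reaction was started with 10 nM Photinus pyralis luciferase and luminescence read after 5 min. Percent inhibition was fitted to a 4-parameter Hill equation.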

[4] = Primary fluorescence-based thiol-reactive (MSTI) qHTS assay for identification of artifact compounds. (AID 1845221); also: nearly all actives have a fitted effect of over 65% in size; also: potency is read from the fitted curve at half-maximal effect;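 as to activity change, negative = thiol reactive: series mostly up to about 54 µM; thiol-reactive compounds lower the probe fluorescence signal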
How it was run: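 In PBS pH 7.4 with 2% DMSO, each compound met 4 uM MSTI for one hour at ambient temperature, shielded from light, before fluorescence detection.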

[5] = system: Nanoluciferase (engineered Oplophorus gracilirostris luciferase); experiment: Primary Nanoluciferase (NLuc) qHTS assay for identification of artifact compounds. (AID 1845222);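 also: series mostly up to about 54 µM; 0% = DMSO and -100% = no enzyme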
How it was run: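 Diluted conditioned medium from NLuc-expressing S16 cells treated with compounds for 15 min at room temperature, then Nano-Glo substrate added; luminescence read after 5 min. Percent inhibition versus no-enzyme and DMSO controls fitted to 4-parameter Hill equation.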

[6] = Primary redox qHTS assay for identification of artifact compounds. (AID 1845223);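 also: 0% = DMSO and 100% = reference compound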
How it was run: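 Redox-cycling detection via DTT (250 uM final) oxidation coupled to Amplex Red (25 uM)/HRP (250 mU/mL) in HBSS. 15 min preincubation plus 30 min after DTT, room temperature. Ex/Em 525/598 nm; 4-parameter Hill fit against DMSO and 10 uM DA3003.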

C=C[C@H]1[C@H](O[C@@H]2O[C@H](CO)[C@@H](O)[C@H](O)[C@H]2O)OC=C2C(=O)OCC[C@]21O
active: Potency [4] 11.7 µM
inactive: Potency [1] | Potency [2] | Potency [3] | Potency [5]

COCCN(C)Cc1ccc2nc3sc(C(=O)N(C)C4CCCCC4)cn3c2c1
inactive: Potency [1] | Potency [2] | Potency [3] | Potency [4] | Potency [5]

CCNC(=O)[C@@H]1CCCN1C(=O)[C@H](CCCN=C(N)N)NC(=O)[C@H](CC(C)C)NC(=O)[C@@H](C)NC(=O)[C@H](Cc1ccc(O)cc1)NC(=O)[C@H](CO)NC(=O)[C@H](Cc1c[nH]c2ccccc12)NC(=O)[C@H](Cc1cnc[nH]1)NC(=O)[C@@H]1CCC(=O)N1
inactive: Potency [1] | Potency [2] | Potency [3] | Potency [4] | Potency [5]

CNC(=O)[C@H]1O[C@@H](n2cnc3c(NCc4ccc(N)c(I)c4)ncnc32)[C@H](O)[C@@H]1O
inactive: activity, negative = inhibition [1] 3.67% [at 9.52 µM] | activity change, negative = inhibition [2] -1.09% [at 9.73 µM] | outcome [3] inactive [at 11.6 µM] | activity change, negative = thiol reactive [4] 20.2% [at 11.5 µM] | activity, negative = inhibition [5] -0.867% [at 11.6 µM] | redox activity (% of DA3003) [6] 1.11% [at 11.5 µM]

CC(=O)OC[C@@]12[C@H](O)C[C@@H](C)[C@]3(C[C@@H](c4ccoc4)OC3=O)[C@H]1C[C@H](O)C[C@]21CO1
inactive: Potency [1] | Potency [2] | Potency [3] | Potency [4] | Potency [5] | Potency [6]

C[C@@H]1CC[C@]2(C(=O)O)CC[C@]3(C)C(=CCC4[C@]5(C)C(CC[C@]43C)C(C)(C)[C@@H](O)[C@H](O)[C@@H]5O)C2[C@]1(C)O (stereo partly drawn)
inactive: Potency [1] | Potency [2] | Potency [3] | Potency [4] | Potency [5]

CO[C@@]12CC3[C@@H]([C@@H](O)[C@@H](OC(C)=O)C4[C@](C)(COC(C)=O)CCC[C@]34C)[C@@H](C)C1=CC(=O)O2 (stereo partly drawn)
inactive: Potency [1] | Potency [2] | Potency [3] | Potency [4] | Potency [5]

COc1cc(/C=C/C(=O)O[C@H]2[C@H](OC(=O)/C=C/c3cc(OC)c(O)c(OC)c3)O[C@H](CO[C@@H]3O[C@H](CO)[C@@H](O)[C@H](O)[C@H]3O)[C@@H](O)[C@@H]2O)ccc1O
inactive: Potency [1] | Potency [2] | Potency [3] | Potency [4] | Potency [5] | Potency [6]

CC(=O)O[C@H]1C[C@@H]2[C@]3(CC[C@]4(C)[C@@H](C5(C)CCC(C(C)(C)O)O5)[C@@H](O)C[C@@]24C)C[C@@]32CC[C@H](O[C@@H]3OC[C@@H](O)[C@H](O)[C@H]3O)C(C)(C)[C@H]12 (stereo partly drawn)
inactive: Potency [1] | Potency [2] | Potency [3] | Potency [4] | Potency [5]

C=C1CC23CCC4[C@@](C)(CCC[C@@]4(C)C(=O)O)C2CCC1C3 (stereo partly drawn)
inactive: Potency [1] | Potency [2] | Potency [3] | Potency [4] | Potency [5] | Potency [6]

NS(=O)(=O)OC[C@@H]1C[C@@H](n2ccc3c(N[C@H]4CCc5ccccc54)ncnc32)C[C@@H]1O
inactive: Potency [1] | Potency [2] | Potency [3] | Potency [4] | Potency [5]

CC(=O)OC(CSC1CCC(=O)OC(C)CCC(=O)C1)C(=O)O (stereo not drawn)
inactive: Potency [1] | Potency [2] | Potency [3] | Potency [4] | Potency [5] | Potency [6]

C[C@H](NCc1ccc(OCc2ccccc2F)cc1)C(N)=O
inactive: Potency [1] | Potency [2] | Potency [3] | Potency [4] | Potency [5] | Potency [6]

COc1ccc(C)c2sc(NC(=O)c3ccncc3)nc12
inactive: Potency [1] | Potency [2] | Potency [3] | Potency [4] | Potency [5] | Potency [6]

COc1ccccc1[C@@H]1C2=C(CC(C)(C)CC2=O)Nc2n[nH]c(C(F)(F)F)c21
inactive: Potency [1] | Potency [2] | Potency [3] | Potency [4] | Potency [5] | Potency [6]

C1CCN2CC3C[C@@H](CN4CCCC[C@@H]34)[C@H]2C1
inactive: Potency [1] | Potency [2] | Potency [3] | Potency [4] | Potency [5] | Potency [6]

COc1cc(C)c(C(=O)O[C@H]2[C@@H](O)[C@H](n3ccc(=O)[nH]c3=O)O[C@@H]2CO)c(OC)c1
inactive: Potency [1] | Potency [2] | Potency [3] | Potency [4] | Potency [5] | Potency [6]

CC1(C)CCCC2(C)C(CO)C3CCC2C31 (stereo not drawn)
inactive: Potency [1] | Potency [2] | Potency [3] | Potency [4] | Potency [5] | Potency [6]

CC(=O)O[C@@H]1[C@@H](OC(=O)/C=C/c2ccccc2)[C@H](C)O[C@@H](O[C@H]2[C@@H]3C=CO[C@@H](O[C@@H]4O[C@H](CO)[C@@H](O)[C@H](O)[C@H]4O)[C@@H]3[C@@]3(CO)O[C@@H]23)[C@@H]1OC(C)=O
inactive: Potency [1] | Potency [2] | Potency [3] | Potency [4] | Potency [5] | Potency [6]

C[C@H]1C[C@H]2[C@@H]3CCC4=CC(=O)C=C[C@]4(C)[C@@]3(F)[C@@H](O)C[C@]2(C)[C@@]1(O)C(=O)COP(=O)(O)O
inactive: Potency [1] | Potency [2] | Potency [3] | Potency [4] | Potency [5] | Potency [6]
